PubChem BioAssay AID1159580 (chemical genetic matrix, 2015)
The whole screen tested about 5,500 compounds, of which about 2,000 (36%) were called active. About 18% were inconclusive and are not listed. Cut-off read from the data, not from the text of the source: active = normalized growth mostly below about 0.91 (no sharp cut-off); inconclusive = no clear call, values can overlap the other calls; inactive = mostly above about 0.92. This is one part of the list.

Assay: chemical genetic growth profiling, strain panel (AID 1159580);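 note: tested at 20 µM; growth read once vehicle control cultures reached saturation at 30 °C; 1 = growth at the plate median or of vehicle wells; lower values mean less growth of the strain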
Settings: S. cerevisiae deletion strains, growth OD

Measured: normalized growth

CC(C)NCC(O)c1ccc(NS(C)(=O)=O)cc1 (stereo unspecified)
inactive: locus YAL040C, strain CLN3, stronger effect = lower value 1.01 | locus YCL061C, strain MRC1 (second series), stronger effect = lower value 1 | locus YDR363W, strain ESC2, stronger effect = lower value 0.973 | locus YER002W, strain NOP16, stronger effect = lower value 1 | locus YGR078C, strain PAC10, stronger effect = lower value 1.01 | locus YJR075W, strain HOC1, stronger effect = lower value 0.986 | locus YMR263W, strain SAP30, stronger effect = lower value 1 | locus YMR307W, strain GAS1, stronger effect = lower value 1.02 | locus YNL153C, strain GIM3, stronger effect = lower value 1.04 | locus YNL175C, strain NOP13, stronger effect = lower value 1 | locus YNL197C, strain WHI3, stronger effect = lower value 1.01 | locus YNL224C, strain SQS1, stronger effect = lower value 1 | locus YNL322C, strain KRE1, stronger effect = lower value 0.985 | locus YOR083W, strain WHI5 (second series), stronger effect = lower value 1 | locus YPL055C, strain LGE1, stronger effect = lower value 0.977 | locus YPL241C, strain CIN2, stronger effect = lower value 0.999
